From PubChem
ALR H2O2 inh: inhibitors of human ALR sulfhydryl oxidase, primary screen, biochemical, H2O2 detection, HRP-luminol luminescence, single point; purified ALR, DTT oxidation; FAD-linked sulfhydryl oxidase ALR (Homo sapiens), P55789; 3.8% of 290,000 active; AID 485317, 2010; inhibition, % (test concentration not listed);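 active = mean replicate inhibition above about 79%, with every replicate also reaching it, limit read from the data; inconclusive = only one of the two criteria met; inactive = mean below limit and not every replicate reaching it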
Target sequence (P55789 whole entry, looked up): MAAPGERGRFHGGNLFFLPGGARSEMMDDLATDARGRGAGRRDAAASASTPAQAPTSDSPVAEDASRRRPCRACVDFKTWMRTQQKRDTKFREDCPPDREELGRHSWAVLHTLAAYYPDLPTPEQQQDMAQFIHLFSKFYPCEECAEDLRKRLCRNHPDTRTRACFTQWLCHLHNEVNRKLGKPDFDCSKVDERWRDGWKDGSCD
PHOSPHO1 block: PubChem AID 1565. Phosphoethanolamine/phosphocholine phosphatase (Homo sapiens), Q8TCT1. recombinant PHOSPHO1, absorbance phosphatase assay. inhibition, % at 13.3 µM. 1.1% of 290,000 active; in the data active = inhibition above about 60%
Target sequence (Q8TCT1 whole entry, looked up): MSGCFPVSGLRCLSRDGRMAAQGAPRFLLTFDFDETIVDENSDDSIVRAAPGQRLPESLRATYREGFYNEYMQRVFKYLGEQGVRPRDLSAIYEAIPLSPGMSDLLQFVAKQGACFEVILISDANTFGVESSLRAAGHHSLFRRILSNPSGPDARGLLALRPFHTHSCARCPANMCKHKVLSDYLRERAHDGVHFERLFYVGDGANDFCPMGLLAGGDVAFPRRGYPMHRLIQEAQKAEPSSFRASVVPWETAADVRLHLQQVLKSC
H9c2 protect: cardioprotection against H2O2-induced cell death, primary screen, uHTS, H9c2 cells, ATPLite luminescence; H9c2 cardiomyocytes, H2O2 injury protection, 2 h; protection from H2O2 cell death, % at 20 µM; 0.63% of 360,000 active;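 active = compounds giving at least 50% protection of heart cells from peroxide-induced death in the single-dose screen, raw or plate-pattern-corrected value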;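 also: 0% = DMSO wells with peroxide and 100% = DMSO wells without peroxide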
PfM18AAP inh-1: PfM18AAP inhibitors, malaria aminopeptidase, primary screen, biochemical, QFRET, recombinant enzyme; M18 aspartyl aminopeptidase (Plasmodium falciparum 3D7); H-Glu-NHMec fluorogenic cleavage; inhibition, % at 7.35 µM; 1.2% of 290,000 active; AID 1822, 2009;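 active = inhibition above the campaign mean inhibition over all tested compounds plus 3 SD, cut at about 28% in these data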;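 also: 0% = plate median of test compound wells and 100% = 2 mM ZnCl2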
PfG6PD inh: PfG6PD enzyme inhibitors, primary screen, biochemical, fluorescence intensity, uHTS | PfGluPho enzyme, NADPH resazurin-diaphorase fluorescence | glucose-6-phosphate dehydrogenase-6-phosphogluconolactonase (Plasmodium falciparum 3D7) | 0.78% of 350,000 active | inhibition, % at 20 µM;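 active = inhibition reaching at least a set limit at 20 µM in the primary screen, cut at about 59% in these data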;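 also: 0% = DMSO wells with substrate and 100% = DMSO wells lacking glucose-6-phosphate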
PfM18AAP inh-2: PfM18AAP inhibitors, malaria aminopeptidase, confirmation, biochemical, QFRET, recombinant enzyme, triplicate; H-Glu-NHMec fluorogenic cleavage; AID 2170, 2009; 28% of 2,400 active; inhibition, % at 7.35 µM; shares compounds with PfM18AAP inh-1;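 active = mean inhibition over replicate wells above the hit cutoff set for the earlier primary screen, cut at about 29% in these data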;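 also: 0% = median of test compound wells and 100% = 2 mM ZnCl2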
CTSL1 confirm: cathepsin L1 inhibitors, retest, confirmation, counter-screen for PFM18AAP inhibitor project, biochemical, QFRET, triplicate; shares compounds with PfM18AAP inh-1; purified cathepsin L1, Z-Leu-Arg-MCA fluorescence; inhibition, % at 5.96 µM; 2,400 tested, under 10 active; AID 2178, 2009;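 active = average inhibition across replicates above the hit cutoff set in the earlier primary screen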;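 also: 0% = median of test compound wells and 100% = Z-Phe-Ala-diazomethylketone 1 µM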
* = called active by the depositor; ? = inconclusive; nt = no result shown. Most compounds without a hit are left out; they make up all but 5.6% or so of the library.

SMILES	ALR H2O2 inh	PHOSPHO1 block	H9c2 protect	PfM18AAP inh-1	PfG6PD inh	PfM18AAP inh-2	CTSL1 confirm
COc1ccc(OC)c(/C=N/Nc2nncn2/N=C/c2cc(OC)ccc2OC)c1	-3	-6	81*	51*	33	-44	1
O=C(Nc1cccc(Cl)c1Cl)Nn1cnnc1	-14	6	1	84*	-20	77*	-3
COc1cc(Cl)ccc1NC(=S)N(CCCN1CCOCC1)Cc1cn(C)c2ccccc12	-1	-35	-2	32*	56	-1	3
O=C1CSC(=S)N1N=C1CCCCCC1	61	-45	13	39*	6	1	-1
CC(=O)N1CCN(CCS(=O)(=O)c2ccc(Br)cc2)CC1	7	nt	0	nt	-8	nt	nt
Cc1csc(CNC(=O)c2cc(COc3c(C)cccc3C)on2)n1	0	22	-5	-2	-4	nt	nt
O=C(C[C@@H]1C/C=C\C[C@H](NC(=O)OCC2c3ccccc3-c3ccccc32)C(=O)O[C@H](c2ccccc2)CNC1=O)NCCO	5	nt	-23	nt	6	nt	nt
Cc1nc2[nH]c(=S)[nH]c(=O)c2nc1C	nt	nt	0	nt	18	nt	nt
O=C(NCc1cccnc1)NC1(C(F)(F)F)Oc2ccccc2O1	nt	16	30	55*	6	-2	4
Cc1snc(SCC(=O)c2ccc(F)cc2)c1C#N	-5	-90	-3	-2	5	nt	nt
Cc1cccc(/C=C2/Sc3ccc(C(=O)NCCN4CCCC4)cc3NC2=O)c1	1	-22	-10	6	57	nt	nt
O=C1/C(=C\c2ccc([N+](=O)[O-])cc2)CCc2ccccc21	-13	1	-15	4	14	nt	nt
CNc1nc(NN)nc(Nc2ccccc2)n1	0	19	4	33*	12	4	1
O=C(Nn1cnnc1)c1cc(Br)ccc1Cl	2	nt	1	60*	-4	55*	-3
O=C(NCc1ccccc1CN1CCCC1)C1CCN(C(=O)c2ccc(F)cc2)CC1	nt	nt	-10	nt	-7	nt	nt
O=C(CSC1=NS(=O)(=O)c2ccccc2N1)NCc1ccc(F)cc1	-1	nt	-2	nt	-12	nt	nt
Cc1cc(NC(=O)CSc2nnc(-c3ccc(O)cc3)o2)no1	-9	24	1	38*	10	-48	-7
COc1ccccc1C(=O)NCCC(=O)NCC1CCCO1 (stereo not given)	-12	nt	5	nt	-7	nt	nt
CCC(C)N(C)C1CCN(C(=S)Nc2cccc(SC)c2)CC1 (stereo not given)	-3	-7	0	41*	6	-21	1
Cc1cc(C(=O)CSc2nncs2)c(C)n1Cc1ccco1	3	30	-17	1	1	nt	nt
S=c1[nH]nc(Cc2n[nH]c(=S)n2-c2ccccc2)n1-c1ccccc1	93*	11	5	35*	37	2	3
Cc1cc(=O)[nH]c(SCC(=O)Nc2ccccc2C#N)c1C#N	-2	30	8	38*	12	-48	-3
CC(C(=O)OCC(=O)c1ccc([N+](=O)[O-])cc1)N1C(=O)C2C3CCC(C3)C2C1=O (stereo not given)	29	40	-4	41*	42	-11	-1
COC(=O)c1sccc1NS(=O)(=O)c1ccccc1	-9	33	4	-4	34	nt	nt
N#Cc1c(-c2ccc(Cl)cc2)cc(-c2cccs2)nc1SCC(=O)O	nt	29	-5	36*	29	-2	-2
SMILES	ALR H2O2 inh	PHOSPHO1 block	H9c2 protect	PfM18AAP inh-1	PfG6PD inh	PfM18AAP inh-2	CTSL1 confirm
CCOC(=O)N1CCN(C(=O)CSc2nc3c(cnn3-c3ccc(Cl)cc3)c(=O)[nH]2)CC1	-5	-3	12	3	-16	nt	nt
COCCCNC(=S)NNC(=O)c1ccoc1C	42	-9	15	33*	4	-8	-1
O=C1CN(C(=O)CN2CCN(S(=O)(=O)c3ccccc3)CC2)c2ccccc2N1	nt	nt	-2	nt	-1	nt	nt
CCOc1ccc(N(CC(=O)NCCc2ccccc2)C(=O)CCC(=O)Nc2cc(C)ccn2)cc1	-4	42	-6	-1	-45	nt	nt
Nc1nc(Sc2ccc([N+](=O)[O-])cc2[N+](=O)[O-])n[nH]1	-5	18	-1	57*	4	56*	1
COc1ccc(/C=C(\NC(=O)c2ccccc2)C(=O)N2CCC(C)CC2)cc1	nt	nt	2	nt	8	nt	nt
CCC1CCCCN1C(=O)CSc1nnc(N)s1 (stereo not given)	nt	nt	1	nt	12	nt	nt
COc1ccc(C2Nc3cccc4cccc(c34)N2)cc1Br	-87	28	0	35*	39	-13	-2
CC1(C)Cc2c(c(N3CCOCC3)nc3sc(C(N)=O)c(N)c23)CO1	22	-34	7	43*	46	11	3
Cc1cc(C)c2oc(C(=O)N3CCN(Cc4ccccc4)CC3)cc(=O)c2c1	-4	20	6	-4	14	nt	nt
Cc1cccc(NC(=S)NC2CCCCC2)n1	-2	32	-2	36*	41	8	2
O=C(COC(=O)c1nn(CCO)c(=O)c2ccccc12)Nc1ccc(Cl)c(Cl)c1	-6	nt	-4	nt	-4	nt	nt
Cc1nnc(-c2ccc(Oc3ccc(Br)cc3)c([N+](=O)[O-])c2)o1	2	6	-8	33*	-8	-55	-1
Cc1cccc(Nc2nc(-c3ccc(O)c(O)c3)cs2)n1	99*	31	43	54*	8	28	-5
Cc1ccc(NS(=O)(=O)c2cc(C(=O)NCCCN(C)C)ccc2Cl)cc1Cl	nt	nt	0	nt	-7	nt	nt
Cc1csc(N/N=C/c2ccccc2F)n1	12	-3	-4	0	1	nt	nt
CCCN1CCN(C(=S)Nc2ccc(S(N)(=O)=O)cc2)CC1	2	-13	-2	9	6	nt	nt
COc1cc(CNc2ccc(CNc3ncn[nH]3)cc2)ccc1OCC(=O)NC(C)(C)C	-3	9	2	47*	2	-35	-8
Cc1cccc2sc(NNC(=O)c3ccc4c(c3)OCCO4)nc12	nt	-4	24	34*	51	-13	-6
CC(C)(C)NC(=O)COc1ccc(CNc2ncn[nH]2)cc1	nt	39	0	2	-6	nt	nt
COc1ccc(-n2nnc3c(SC(C(C)=O)C(=O)N(C)C)ncnc32)cc1 (stereo not given)	38	6	-5	46*	64*	2	-2
